Data as given in PubChem BioAssay (NCI).
This is part of a sample that, as a whole, favours compounds with a hit. Of some 83,000 tested, about 20% had one in any assay.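 Each cell line was grown in a 96-well plate and treated with one concentration of compound for 48 hours. Values below 10 were considered active.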 A number with no mark means an inactive call. The source made the active and inactive calls.

Columns and labels:
Test in all cases: NCI-60 one-dose screen, 48 h (100 = growth as untreated, 0 = no growth, -100 = all killed)
Conditions in all cases: 10 µM unless noted
NCI-H23 lung = tested on: NCI-H23 lung
NCI-H226 lung = tested on: NCI-H226 lung
NCI-H322M lung = tested on: NCI-H322M lung
HOP-62 NSCLC = tested on: HOP-62 NSCLC
NCI-H460 lung = tested on: NCI-H460 lung
HOP-92 NSCLC = tested on: HOP-92 NSCLC
NCI-H522 lung = tested on: NCI-H522 lung
A549/ATCC NSCLC = tested on: A549/ATCC NSCLC
786-0 renal = tested on: 786-0 renal
COLO 205 colon = tested on: COLO 205 colon

SMILES	growth (NCI-H23 lung)	growth (NCI-H226 lung)	growth (NCI-H322M lung)	growth (HOP-62 NSCLC)	growth (NCI-H460 lung)	growth (HOP-92 NSCLC)	growth (NCI-H522 lung)	growth (A549/ATCC NSCLC)	growth (786-0 renal)	growth (COLO 205 colon)
C[C@H]1Oc2cc(cnc2N)-c2c(nn(C)c2C#N)CN(C)C(=O)c2ccc(F)cc21	84%	92.2%	104%	50%	96.7%	48.4%	66.5%	66.1%	77.9%	36.3%
COc1cnc2c(c1)C(=O)c1c-2n(CCCn2ccnc2)c(=O)c2cc(Cl)ccc12	-1.2% (active)	6.75% (active)	22.4%	-16.7% (active)	1.24% (active)	31.8%	12.3%	17.4%	-17.9% (active)	11.1%
COc1ccc(-c2nocc2-c2cc(OC)c(OC)c(OC)c2)cc1	19.2%	58.8%	44.6%	29.6%	8.8% (active)	76%	-5.37% (active)	25.4%	43.9%	-12.4% (active)
CN1CCN(CCOc2cc(OC3CCOCC3)c3c(Nc4c(Cl)ccc5c4OCO5)ncnc3c2)CC1	81.4%	100%	2.76% (active)	29.7%	89.9%	35.3%	11.5%	24.8%	48.1%	42.5%
CC[C@H](CO)Nc1nc(NCc2ccccc2)c2ncn(C(C)C)c2n1	63.5%	76%	61.3%	48.2%	47.8%	65.4%	48.8%	56%	57.6%	47.1%
Cc1ccccc1Nc1nc2nonc2nc1Nc1cccc(C)c1C	17.9%	48.6%	80.7%	72.1%	41.1%	22.5%	3.35% (active)	27.4%	65.9%	59.2%
O=C(Nc1nc2cccc(-c3ccc(CN4CCS(=O)(=O)CC4)cc3)n2n1)C1CC1	65.2%	55.9%	87.6%	57.3%	5.79% (active)	96.3%	6.67% (active)	60.1%	85.5%	59.5%
NN1C(=O)CSC1=S	97.5%	100%	98.9%	81.7%	105%	102%	73.3%	65.5%	99.2%	107%
Cc1cc(Nc2ncnc3ccc(NC4=NC(C)(C)CO4)cc23)ccc1Oc1ccn2ncnc2c1	35.6%	47%	5.34% (active)	22.3%	26.9%	9.05% (active)	6.43% (active)	20.7%	29.7%	-60.7% (active)
CCc1nc2cc(/C=C/C(=O)NO)ccc2c(=O)n1CCc1ccc(OC)cc1	24.5%	50%	29.9%	16.6%	13%	22.5%	15.2%	24.1%	21%	-2.84% (active)
CCCCCCC1(/C=N/NC(N)=O)NC(=O)NC1=O (stereo not given)	94%	91.4%	102%	78.3%	111%	110%	58%	70.5%	98.2%	91.9%
COc1cc2c(Oc3ccc4[nH]c(C)cc4c3F)ncnc2cc1OCCCN1CCCC1	84%	57.3%	93%	79.8%	96.7%	95.9%	88.3%	84.5%	84.6%	88.9%
Cn1nccc1Nc1nccc(-c2ccn([C@H](CO)c3ccc(Cl)c(F)c3)c(=O)c2)n1	68.5%	110%	61%	78.8%	99.5%	103%	71.2%	72.3%	93%	14.4%
COC(=O)c1ccc2c(C(=Nc3ccc(N(C)C(=O)CN4CCN(C)CC4)cc3)c3ccccc3)c(O)[nH]c2c1	67.8%	47%	58.8%	38.8%	92%	18.4%	39.1%	45.8%	41.4%	34%
COC(=O)CC[C@@H](C)[C@H]1CC[C@H]2C3CC[C@@H]4C[C@@H]5CC[C@]4(C)[C@@]3(O5)[C@H](Br)[C@@H](Br)[C@]12C (stereo not given in full)	81.1%	87.1%	104%	85.8%	107%	93.4%	58%	68.6%	92.5%	101%
O=c1[nH]ccc2c(S(=O)(=O)N3CCCNCC3)cccc12	78.5%	81.7%	29.6%	68.8%	95.3%	30%	17.3%	81.3%	54%	112%
FC(F)(F)c1ccc(CNc2ccc(Cc3c[nH]c4ncc(Cl)cc34)cn2)cn1	23.7%	9.04% (active)	33.2%	23.1%	44.5%	37.7%	9.44% (active)	5.16% (active)	-49.3% (active)	-72.4% (active)
COc1cc2nccc(Oc3ccc(NC(=O)C4(C(=O)Nc5ccc(F)cc5)CC4)cc3)c2cc1OC	14.4%	11.7%	12.1%	9.04% (active)	6.12% (active)	-36.9% (active)	11.4%	2.35% (active)	13.1%	-44.7% (active)
C=CC(=O)Nc1cc(Nc2nccc(-c3cn(C)c4ccccc34)n2)c(OC)cc1N(C)CCN(C)C	8.43% (active)	-50.5% (active)	-5.77% (active)	-23.9% (active)	-54.8% (active)	-15.8% (active)	-68.6% (active)	-43.5% (active)	-87.9% (active)	-81.1% (active)
